Data published in PubChem BioAssay AID1377 (University of Pittsburgh Molecular Library Screening Center, 2008).
In all, about 220,000 compounds went through this assay and about 830 (0.38%) were called active.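 The calls were made as follows: active = activation, scaled between plate controls, above about 75% (limit read from the data); inactive = activation under that limit.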 The full list was thinned out, with actives kept by preference.

Assay: rescue of L929 cells from zVAD death – primary screen (AID 1377);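 also: 0% = zVAD with DMSO and 100% = DMSO alone without zVAD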
Details: L929 zVAD necroptosis rescue, ATP luminescence, 24 h, at 10 µM, active compounds read high; with zVAD 60 µM unless noted

Row | Compound | viability rescue
1 | CCN(CC)CCNS(=O)(=O)c1ccc(/C=C/C(=O)O)cc1 | 1.05% (inactive)
2 | C/C(=C/C(=O)N1CCN(C)CC1)C(=O)O | 0.98% (inactive)
3 | C/C(Cc1ccccc1)=N\NC(=O)CNC(=O)c1ccc2c(c1)OCCO2 | 0.03% (inactive)
4 | c1ccc2c(c1)CSc1sccc1C2=C1CCNCC1 | 1.55% (inactive)
5 | CSc1nc2c(c(=O)[nH]1)C(c1cccc(Cl)c1Cl)CC(=O)N2 (stereo unspecified) | 0.3% (inactive)
6 | CCn1c(SCCC(C)C)nnc1-c1c[nH]c2ccccc12 | 81.2% [with zVAD 20 µM] (active)
7 | COc1ccc(Cl)cc1NC(=O)COC(=O)C(CC(C)C)N1C(=O)C2CC=CCC2C1=O (stereo unspecified) | 0.49% [with zVAD 20 µM] (inactive)
8 | OCCCNc1nccc(-c2cc(Nc3cccc(Cl)c3)ncn2)n1 | 103% (active)
9 | O=C(CSc1ccc([N+](=O)[O-])cn1)Nc1ccc(N2CCOCC2)cc1 | 16.6% (inactive)
10 | CC1CC(C)(C)n2c(O)c(N=NC(N)=S)c3cccc1c32 (stereo unspecified) | -0.69% (inactive)
11 | CCC(=O)c1ccc(OCC(=O)Nc2ccc3nc(C)sc3c2)cc1 | 0.76% (inactive)
12 | O=C(CSc1ccc([N+](=O)[O-])cn1)Nc1ccc(N2CCOCC2)c(Cl)c1 | 80.2% (active)
13 | Cc1ccc(C)c(NC(=O)C2Cc3ccccc3CN2C(=O)OCc2ccccc2)c1 (stereo unspecified) | 0.1% [with zVAD 20 µM] (inactive)
14 | COc1c(N2CCN(C(=S)Nc3ccccc3F)C(C)C2)c(F)cc2c(=O)c(C(=O)O)cn(C3CC3)c12 (stereo unspecified) | -0.64% (inactive)
15 | CCc1cc2c(=O)c(-c3nc4ccccc4n3C)c(CCCC(=O)O)oc2cc1OC(=O)C(C)(C)C | 3.54% (inactive)
16 | O=C(COc1cccc(-n2cnnn2)c1)NCCC1=CCCCC1 | 78.2% [with zVAD 20 µM] (active)
17 | NC(=O)C[n+]1cccc(C(N)=O)c1 | 1.24% (inactive)
18 | CC(C)n1cnc2c(Nc3cccc(Cl)c3)nc(N(CCO)CCCO)nc21 | 20.9% (inactive)
19 | c1ccc(Nc2nc(N3CCOCC3)c3ccccc3n2)cc1 | -0.17% (inactive)
20 | Cc1ccc(Nc2nnc(SCc3ccccc3)s2)cc1 | 1.32% [with zVAD 20 µM] (inactive)
21 | CCC(C)Sc1nnc(-c2c[nH]c3ccccc23)n1CCOC (stereo unspecified) | 2.86% [with zVAD 20 µM] (inactive)
22 | CN(C)S(=O)(=O)c1ccc(NC(=O)COC(=O)Cn2[nH]c(=O)c3ccccc3c2=O)cc1 | 0.01% (inactive)
23 | NS(=O)(=O)c1cccnc1Nc1cccc(Cl)c1 | -0.92% (inactive)
24 | Cc1csc(NC(=O)NC2(C(F)(F)F)Oc3ccccc3O2)n1 | 78.5% [with zVAD 20 µM] (active)
25 | COc1cc2nc(Cl)nc(NCCO)c2cc1OC | 0.24% (inactive)
26 | O=C(Cc1coc2ccc3ccccc3c12)NCc1cccs1 | 0.48% (inactive)
